Only some compounds are listed: those with a hit (about 1.5% of all), similar ones and a draw of the others.
RAD54 branch: RAD54 (human) branch migration inhibition | Q92698 | RAD54 Holliday junction branch migration, FAM/BHQ fluorescence | inhibition, % at 10.4 µM | 360,000 compounds, 0.14% hits;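 active = mean normalized replicate activity at least 40 and at least half of replicates scoring 40 or more; inconclusive = only one of the two criteria met; inactive = mean below 40 and under half of replicates reaching 40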;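 note: inhibitors cause a drop in the FAM fluorescence signal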
Target sequence (Q92698 whole entry, looked up): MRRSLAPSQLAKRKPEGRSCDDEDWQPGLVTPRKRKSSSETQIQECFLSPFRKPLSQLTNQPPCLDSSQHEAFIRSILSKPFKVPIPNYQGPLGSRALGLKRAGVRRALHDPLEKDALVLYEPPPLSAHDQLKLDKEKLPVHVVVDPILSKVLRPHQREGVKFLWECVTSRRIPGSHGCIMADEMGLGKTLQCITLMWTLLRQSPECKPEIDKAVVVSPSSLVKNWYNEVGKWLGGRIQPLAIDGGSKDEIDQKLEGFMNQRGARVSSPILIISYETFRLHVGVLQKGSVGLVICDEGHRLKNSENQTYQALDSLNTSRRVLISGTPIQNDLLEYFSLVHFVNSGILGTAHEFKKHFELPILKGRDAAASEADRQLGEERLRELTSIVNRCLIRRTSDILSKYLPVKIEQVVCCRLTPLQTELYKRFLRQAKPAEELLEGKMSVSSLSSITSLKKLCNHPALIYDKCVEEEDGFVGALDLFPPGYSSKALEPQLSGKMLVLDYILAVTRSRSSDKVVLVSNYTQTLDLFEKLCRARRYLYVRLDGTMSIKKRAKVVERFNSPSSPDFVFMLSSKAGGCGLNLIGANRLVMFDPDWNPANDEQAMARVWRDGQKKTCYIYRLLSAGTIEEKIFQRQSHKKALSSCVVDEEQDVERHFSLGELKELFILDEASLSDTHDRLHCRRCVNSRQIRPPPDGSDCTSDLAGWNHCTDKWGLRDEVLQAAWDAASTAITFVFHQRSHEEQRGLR
PvdQ acylase: blocks Pseudomonas aeruginosa PvdQ acylase activity. purified PvdQ acylase, fluorescence plate reader. inhibition, % at 10 µM. 340,000 compounds, 0.063% hits; in the data active = inhibition above about 30%, passing the limit was not always enough; inconclusive = no clear call, values can overlap the other calls
dFosB act-1: enhances mouse delta FosB homodimer DNA binding. activation, % at 25 µM. 340,000 compounds, 0.99% hits. AID 493131. purified delta FosB, TAMRA-CDK5 oligo fluorescence polarization; percent of positive-control signal above neutral wells. P13346;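 active = mean activation above about 17%, with every replicate also reaching it, limit read from the data, passing the limit was not always enough; inconclusive = only one of the two conditions met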
F508del corr: correctors of CFTR F508del function in bronchial epithelial cells | 350,000 compounds, 0.36% hits | activity (quench increase), % at 7.58 µM | AID 720511 | CFBE cells, YFP halide quenching; stimulated with forskolin plus potentiator P3; % fluorescence drop versus neutral controls;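 active = mean added fluorescence quench of at least 8% versus neutral control, with both replicates also reaching 8%; inconclusive = only one of the mean or replicate conditions met; inactive = mean below 8% and not both replicates reaching 8%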;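 note: cells transiently co-express mutant CFTR-F508del with the halide-sensitive YFP; corrector assay measuring rescue of mutant channel to the surface after 24 h compound exposure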
N-glyco inh: N-linked glycosylation inhibition. D54 ERlucT glycosylation luciferase reporter, 24 h; percent of 100 nM tunicamycin response. reporter increase, % at 12.5 µM. 360,000 compounds, 0.23% hits. AID 588692;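 active = mean luciferase reporter signal, scaled so untreated is 0 and the glycosylation-blocking control 100, at or above a set limit in every replicate; inconclusive = mean reaches the limit but not every replicate does; inactive = mean below the limit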;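 note: luciferase carries N-glycosylation sites so blocking glycosylation raises the light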
RAD52 inh: RAD52 (human) annealing inhibition. P43351. recombinant RAD52 DNA annealing, FRET fluorescence. inhibition, % at 18.7 µM. 360,000 compounds, 0.46% hits;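 active = every replicate showing at least 50% inhibition; inconclusive = mean inhibition at least 50% but not in every replicate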
dFosB act-2: enhances mouse delta FosB homodimer binding to DNA; activation, % at 24.9 µM; AID 588690; 2,400 tested, under 10 active; purified delta FosB, TAMRA-CDK5 oligo fluorescence polarization; normalised: neutral wells 0, positive control 100; shares compounds with dFosB act-1;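 active = highest replicate activation at or above 34% and every replicate reaching that threshold; inconclusive = meets only one of the two criteria; inactive = meets neither criterion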;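 note: higher polarization means more probe DNA bound by delta FosB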
A number is an active result; . = inactive; ? = inconclusive; / = no result shown.

SMILES	RAD54 branch	PvdQ acylase	dFosB act-1	F508del corr	N-glyco inh	RAD52 inh	dFosB act-2
Cc1csc(NC(=O)c2cc3c(C)nn(Cc4ccccc4Cl)c3s2)n1	.	.	45.7	/	.	/	.
COC(=O)c1ccc2c(=O)n(Cc3ccc(C(=O)NCCCN4CCC(C)CC4)cc3)c(=S)[nH]c2c1	/	.	.	.	.	.	/
O=C(NC1CCCCC1)c1ccc([N+](=O)[O-])o1	.	.	.	/	41.0	/	/
Cc1ccc(S(=O)(=O)N2CCC(C(=O)N[C@H](C(=O)NCc3ccco3)C(C)C)CC2)cc1	.	.	18	/	.	/	.
Cc1nn(Cc2ccccc2Cl)c2sc(C(=O)NC(C)(C)C)cc12	/	.	.	/	.	/	/
CCCNC(=O)N1CC2(CN(C(=O)c3ccncc3)C2)c2c([nH]c3cc(OC)ccc23)[C@@H]1CO	/	/	/	.	/	/	/
CO/N=C/C(C#N)=C/c1cc(C(=O)c2ccc(F)cc2)cn1C	/	.	50.2	/	.	.	.
COc1ccc(-c2csc(NC(=S)NC(=O)c3ccc(S(=O)(=O)N(C)C)cc3)n2)cc1OC	.	.	29	.	/	.	.
COc1ccc(C(C)NC(=O)c2ccc(Cl)cc2)cc1OC (stereo unspecified)	/	.	.	/	.	/	/
O=C(C1CCOCC1)N1CC[C@@H]2[C@H](CO)Nc3ccc(-c4ccc(F)cc4)cc3[C@@H]21	.	/	/	.	/	.	/
Oc1ccc(Br)cc1-c1cc(-c2ccc(Cl)cc2)n[nH]1	/	.	28	/	.	/	.
COC(=O)c1nn(-c2ccccc2)nc1-c1nn(-c2ccccc2)nc1C(=O)OC	.	.	23	/	.	/	.
O=[N+]([O-])c1cccc(/C=N/Nc2nc(NCc3ccccc3)nc(N3CCOCC3)n2)c1	/	.	.	/	.	/	/
O=C(NC1Cc2ccccc2C1)[C@@H]1[C@@H](CO)[C@@H]2Cn3c(cccc3=O)[C@@H]2N1C(=O)C1CC1	.	/	/	.	/	.	/
C/C(=C\C=C(C#N)C#N)c1cc(C#N)c(N)o1	/	.	84	.	.	.	?
COc1ccc(NC(=O)CCCn2c(=O)c3sccc3n(Cc3ccc(C)cc3)c2=O)cc1	.	.	29	/	.	/	.
COc1cccc(-c2cc(C(=O)N3CCN(S(=O)(=O)c4ccc(Br)cc4)CC3)[nH]n2)c1	.	.	75	.	.	.	.
O=c1c(O)c(-c2ccc(O)cc2)oc2cc(O)cc(O)c12	.	.	.	.	.	.	/
O=C(c1cccnc1)N1CCCCN2[C@H](CO)[C@@H](c3ccc(C#Cc4ccccc4)cc3)[C@H]2C1	.	/	/	.	/	.	/
Cc1ccc(S(=O)(=O)N2CCC(C(=O)N[C@@H](C)C(=O)NC3CCCCC3)CC2)cc1	.	.	39	/	.	/	.
COc1ccc(OC)c2sc(NC(=O)c3cccc(N4C(=O)CCC4=O)c3)nc12	.	.	67	.	.	.	.
O=C(N/N=C/c1cccnc1)c1cccc(NC(=O)c2cccc(Br)c2)c1	.	.	45.1	.	.	.	.
CCCNC(=O)N1CC2(CCN(C(=O)C3CCCCC3)CC2)c2c([nH]c3cc(OC)ccc23)[C@@H]1CO	/	/	/	.	/	.	/
O=Cc1cn(-c2ccccc2)nc1-c1cc2cc(O)ccc2oc1=O	.	.	25	/	.	/	.
COc1ccc(/C=N/NC(=O)c2ccco2)cc1COc1ccc(F)cc1	.	.	75	.	.	.	.
SMILES	RAD54 branch	PvdQ acylase	dFosB act-1	F508del corr	N-glyco inh	RAD52 inh	dFosB act-2
O=C1c2ccccc2-c2onc3ccc(N4CCCC4)c1c23	/	.	.	.	.	.	/
CCCN(C)C[C@@H]1Oc2ncc(-c3ccccc3)cc2C(=O)N([C@H](C)CO)C[C@H]1C	/	/	/	.	/	/	/
COc1ccc(CN(C)C[C@H]2Oc3ccc(NC(=O)Nc4ccccc4)cc3C(=O)N([C@H](C)CO)C[C@H]2C)cc1	.	/	/	.	/	.	/
Cc1ccc(CCNC(=O)C2CCCN(S(=O)(=O)c3cccc4nsnc34)C2)cc1 (stereo unspecified)	.	.	47	/	.	/	.
CC(=O)Nc1ccc(S(=O)(=O)NCCS(=O)(=O)N2CCN(c3ccccc3F)CC2)cc1	.	.	21.6	.	.	.	.
O=C(Nc1ccc(S(=O)(=O)N2CCOCC2)cc1)c1cc(-c2cc(Cl)ccc2O)n[nH]1	/	.	.	.	.	.	/
NC1=NC(=O)/C(=C\c2ccc(O)c([N+](=O)[O-])c2)S1	/	.	.	.	.	.	/
O=C1Nc2c(Br)cc(Br)c3cccc1c23	/	.	90	.	.	.	.
CC(C)Cn1c(N)c(/C=N/NC(=O)c2ccc(Cl)cc2)c(=O)n(C)c1=O	.	.	19	.	.	.	.
CCC(C)n1c(=O)c(C(=O)Nc2ccccc2S(N)(=O)=O)c(O)c2ccccc21 (stereo unspecified)	.	.	74	/	.	/	.
CC(=O)c1cn(-c2ccc(Cl)cc2)c(=O)n(Cc2ccc(Br)cc2)c1=O	/	.	27	.	.	.	.
COc1ccc(CCNC(=O)Cn2nnc(C(=O)Nc3ccc(Br)cc3)c2N)cc1OC	.	.	.	.	.	.	/
COc1ccc(-c2nnn(CC(=O)NCc3ccccc3)n2)cc1OC	.	.	.	/	.	/	/
Cc1c(Cl)cccc1NC(=O)NCc1ccc(F)cc1	/	.	28	.	.	.	.
C[C@@H]1CN([C@@H](C)CO)C(=O)c2cc(NS(=O)(=O)c3ccc(Cl)cc3)ccc2O[C@H]1CN(C)CC1CC1	.	/	/	.	/	.	/
CC(C)NC(=O)N1C[C@H]2[C@@H](c3ccccc31)[C@H](CO)N2C(=O)c1ccc(F)cc1	.	/	/	.	/	.	/
CC(=O)c1ccc(N(C(=O)CS(=O)CC(=O)Nc2ccc(F)cc2)C(C(=O)NC2CCCCC2)c2cccs2)cc1 (stereo unspecified)	/	.	20	/	.	.	.
Cc1cc(=O)[nH]c(N/N=C/c2c(C)nn(-c3ccc(F)cc3)c2Cl)n1	.	.	46	.	.	.	.
CCCNC(=O)N1CC2(C1)[C@@H](c1ccccc1)[C@@H](CO)N2C(=O)C1CCCC1	/	/	/	.	/	.	/
Cc1nc(-c2ccc(NC(=O)c3ccc(Br)o3)cc2)cs1	.	.	26	.	.	.	.
C[C@@H]1CN([C@@H](C)CO)C(=O)Cc2cc(NC(=O)Nc3ccc(C(F)(F)F)cc3)ccc2O[C@@H]1CN(C)Cc1ccc(C(=O)Nc2ccccc2N)cc1	.	/	/	.	/	.	/
COc1ccc(CCNC(=O)CCn2c(SCC#N)nc3ccccc3c2=O)cc1OC	.	.	22	/	.	/	.
